Data taken from the supplement of paper PMC3334620.
Over roughly 33,000 sequences, “E-score (-0.5 to 0.5)” has its median near -0.053; the highest 2% begin near 0.37. Many of the other results were omitted from the sample, so the highest values are more common in it than they were.

Molecular target: Hap1 (UniProt P0CE41)
Assay: PBM E-score (8-mer binding enrichment) (E-score (-0.5 to 0.5)); higher = stronger / more preferred TF binding
Settings: protein concentration: 200 nM; construct: GST-DNA-binding domain
Protocol: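 Universal 'all 10-mer' protein binding microarrays (Agilent AMADID 015681) probed with GST-tagged S. cerevisiae TFs (full-length or DBD) made by in vitro transcription/translation (PURExpress), about 100-200 nM. Bound TF was detected with fluorescent anti-GST. Each ungapped 8-mer (which stands for itself and its reverse complement) is scored by the PBM enrichment score (E-score), a modified Wilcoxon-Mann-Whitney statistic from -0.5 to +0.5, computed with the Universal PBM Analysis Suite. Scale: above 0.35 generally sequence-specific binding.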

Chain of UniProt P0CE41 (P0CE41 whole entry): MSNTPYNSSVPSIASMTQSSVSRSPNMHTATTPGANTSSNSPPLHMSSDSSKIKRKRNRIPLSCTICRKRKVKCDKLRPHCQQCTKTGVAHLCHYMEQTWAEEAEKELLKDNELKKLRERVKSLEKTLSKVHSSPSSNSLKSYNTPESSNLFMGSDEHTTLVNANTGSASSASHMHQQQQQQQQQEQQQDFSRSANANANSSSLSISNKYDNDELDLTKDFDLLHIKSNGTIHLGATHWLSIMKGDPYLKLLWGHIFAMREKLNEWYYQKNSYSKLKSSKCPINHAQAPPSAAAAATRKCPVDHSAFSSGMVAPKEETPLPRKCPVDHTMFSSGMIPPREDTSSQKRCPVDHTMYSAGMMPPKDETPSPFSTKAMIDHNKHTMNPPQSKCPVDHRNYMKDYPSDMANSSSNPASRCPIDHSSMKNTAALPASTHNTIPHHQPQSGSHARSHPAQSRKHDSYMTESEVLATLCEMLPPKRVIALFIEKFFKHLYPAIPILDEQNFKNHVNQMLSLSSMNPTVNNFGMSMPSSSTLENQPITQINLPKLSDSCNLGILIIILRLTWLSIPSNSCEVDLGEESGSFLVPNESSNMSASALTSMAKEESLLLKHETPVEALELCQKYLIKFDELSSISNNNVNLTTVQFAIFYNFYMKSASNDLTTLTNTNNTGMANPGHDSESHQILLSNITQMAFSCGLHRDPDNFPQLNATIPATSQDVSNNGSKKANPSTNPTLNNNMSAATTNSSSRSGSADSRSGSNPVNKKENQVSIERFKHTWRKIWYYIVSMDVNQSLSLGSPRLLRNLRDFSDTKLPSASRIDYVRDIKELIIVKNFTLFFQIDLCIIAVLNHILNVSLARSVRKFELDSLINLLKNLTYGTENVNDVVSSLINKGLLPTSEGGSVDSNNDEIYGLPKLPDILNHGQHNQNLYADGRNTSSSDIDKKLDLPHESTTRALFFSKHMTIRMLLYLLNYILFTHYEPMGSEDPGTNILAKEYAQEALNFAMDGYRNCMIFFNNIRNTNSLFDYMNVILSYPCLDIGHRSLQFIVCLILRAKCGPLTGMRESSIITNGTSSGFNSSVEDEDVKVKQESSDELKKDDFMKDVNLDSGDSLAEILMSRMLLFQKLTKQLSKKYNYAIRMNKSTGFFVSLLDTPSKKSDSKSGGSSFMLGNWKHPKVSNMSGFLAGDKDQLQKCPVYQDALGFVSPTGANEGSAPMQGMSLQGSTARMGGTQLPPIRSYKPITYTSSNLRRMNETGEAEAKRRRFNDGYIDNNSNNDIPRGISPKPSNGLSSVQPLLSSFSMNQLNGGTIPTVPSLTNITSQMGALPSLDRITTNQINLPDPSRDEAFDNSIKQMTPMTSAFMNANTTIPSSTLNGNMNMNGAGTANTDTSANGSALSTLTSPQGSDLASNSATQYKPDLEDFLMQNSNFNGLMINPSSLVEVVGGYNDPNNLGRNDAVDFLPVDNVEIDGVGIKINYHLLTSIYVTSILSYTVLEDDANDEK

| Sequence | PBM E-score |
| --- | --- |
| ACTTCGGC | 0.377 |
| AGAGCGGA | 0.13 |
| ATACCGCA | 0.284 |
| ACGAACCA | -0.038 |
| ATCGGAAT | 0.363 |
| CAGTTTGG | -0.204 |
| ATTTAATC | 0.153 |
| CGGCTTTC | 0.259 |
| CCGACCGA | 0.422 |
| CCGCTCAA | 0.0207 |
| GATCCGAC | 0.273 |
| GCGGCAAC | 0.00981 |
| AATTTCCC | 0.06 |
| ATCTAAAT | 0.149 |
| GCGAAAGC | 0.0298 |
| CCGGGCCA | 0.348 |
| CCAATGCA | -0.186 |
| GACCGATC | 0.341 |
| CAGAACAA | -0.101 |
| TATCCCGA | 0.221 |
| CTGAGTTC | -0.0173 |
| CGCCCGAG | 0.396 |
| ACGGAAAT | 0.432 |
| CCGAGAGC | 0.396 |
| CATCTTTC | -0.224 |

| Sequence | PBM E-score |
| --- | --- |
| AATCCGGC | 0.37 |
| GGCGATAC | 0.265 |
| GGGACGAA | 0.0323 |
| AGCGGTAA | 0.247 |
| CGGGGGAA | 0.354 |
| GACCGAGA | 0.382 |
| CTGACTTC | -0.0182 |
| CAATTTGC | -0.103 |
| TCCGGGAA | 0.376 |
| CGCGATAC | 0.17 |
| ACCGGACT | 0.408 |
| CCCCGTGC | 0.269 |
| ATCGGCCA | 0.253 |
| ATCGGAGC | 0.396 |
| GCGCCCGC | 0.0873 |
| GCGATACA | 0.0344 |
| GTACCTCA | -0.238 |
| CCCCATCG | 0.172 |
| AATCCCGC | 0.257 |
| ATCGTCCG | 0.379 |
| CAAATTGA | -0.173 |
| ATAACGCA | 0.0362 |
| CTACCATA | -0.191 |
| CTCCAGCA | -0.241 |
| AACTCGCG | 0.0253 |

| Sequence | PBM E-score |
| --- | --- |
| AACGGTAG | -0.00937 |
| GGGGCGTA | 0.00742 |
| GAGACCGC | 0.0393 |
| AGCGATAG | 0.119 |
| AACGTTGT | -0.162 |
| ATCTGCAA | -0.287 |
| GCCAGGAA | -0.262 |
| GGAATTAC | 0.375 |
| ACCGGTAG | 0.228 |
| GAGGCGGC | 0.0321 |
| AGTACTTC | 0.153 |
| GCAAGCCA | -0.171 |
| CGGATAAG | 0.31 |
| CCCGATAC | 0.432 |
| GAGAGAGA | -0.0161 |
| CGTTGCAC | 0.065 |
| GAACATGA | -0.0648 |
| ACGCTCGC | -0.123 |
| AATCCGAG | 0.338 |
| AGCGGACT | 0.287 |
| ACGCTCGG | 0.375 |
| AACAAAGG | 0.0332 |
| ATTCGGAG | 0.299 |
| ATCCCGGG | 0.376 |
| GACTCGGC | 0.186 |

| Sequence | PBM E-score |
| --- | --- |
| ATAACTCC | 0.4 |
| ACCCGAAT | 0.314 |
| ATCCGGAG | 0.424 |
| GAAGGTCC | 0.0808 |
| TGGGATAA | -0.0448 |
| CTCCAAAC | -0.124 |
| AGATTACA | 0.0437 |
| CAGTTCGA | -0.156 |
| AGGTATTA | 0.0089 |
| GTCCGTGA | 0.303 |
| ATCTGAGA | -0.25 |
| CCTATCAA | -0.119 |
| ACTGTCAG | -0.224 |
| AGCGGCGG | 0.291 |
| CTCCGTAC | 0.196 |
| AGACTGAT | -0.159 |
| CCTCGGCA | 0.294 |
| GCCGAAAA | 0.345 |
| GAGTCCGC | 0.249 |
| ATCGAATG | -0.076 |
| GCCGGTCA | 0.177 |
| AACGATAT | -0.0547 |
| CCGAAATA | 0.351 |
| CGCGTGGA | -0.079 |
| AATCATTC | -0.0493 |

| Sequence | PBM E-score |
| --- | --- |
| AAATTCCG | 0.376 |
| CATTAACC | 0.0537 |
| ATCTCGGC | 0.379 |
| CTCTCGAA | -0.332 |
| CCCGGGGA | 0.359 |
| CCCCGGCG | 0.309 |
| CCTTGGAG | -0.109 |
| CACAGCTG | -0.194 |
| CAGTGTTC | -0.0181 |
| AATCGGCT | 0.314 |
| AGCGGACC | 0.257 |
| GCCGGCAC | 0.327 |
| ATTTGGTC | 0.141 |
| CACGTCAC | -0.125 |
| GAAACGTA | -0.151 |
| ACAATCCC | 0.254 |
| CATAGAAG | -0.0619 |
| TCCGTTAA | 0.408 |
| TCCGATCA | 0.221 |
| GGAGTTAA | 0.429 |
| CGGCTACG | 0.111 |
| ACGGACTA | 0.237 |
| GATCCGAA | 0.379 |
| GGATATCC | 0.236 |
| AGATTTAC | -0.103 |

| Sequence | PBM E-score |
| --- | --- |
| CGGGGATA | 0.475 |
| CCTCGGCC | 0.346 |
| GGGGCGCA | -0.255 |
| GACCACTC | 0.0772 |
| GCATATCA | 0.0762 |
| ACGGAACA | 0.241 |
| AGGCATTA | -0.08 |
| AACCAGCG | 0.0362 |
| TGGATAAA | -0.0137 |
| AATCCCCC | 0.133 |
| CGGACCCG | 0.387 |
| GCCTTAAC | -0.0709 |
| CGCAGTCA | -0.0499 |
| CATAAGAC | 0.0262 |
| AACGCCGG | 0.397 |
| ACGAGCGC | -0.00987 |
| AACGGATT | 0.338 |
| CACGGAAA | 0.295 |
| ACGATTTC | 0.0291 |
| AACAGCTT | -0.106 |
| GGTAAATA | 0.0374 |
| AAGCCGTC | 0.27 |
| AAGCCGGC | 0.399 |
| CACCGGTC | 0.227 |
| ACAAACGA | -0.145 |

| Sequence | PBM E-score |
| --- | --- |
| GGCTAAAA | 0.0064 |
| AATACTTG | -0.112 |
| TCACCGGA | 0.373 |
| GAGCCGCA | -0.0121 |
| GCCCGGGA | 0.316 |
| CACTCCGA | 0.212 |
| CCCGGGTA | 0.315 |
| GATATGCA | 0.0359 |
| CATTTGCC | -0.0698 |
| ATGAGTCC | 0.0718 |
| CTCGGTCC | 0.35 |
| ACCCGTAC | 0.0493 |
| GGGCCGAC | 0.312 |
| ATAGAGGA | -0.186 |
| ACGAGATC | -0.15 |
| ATATATCA | 0.0242 |
| CGCGGCCG | 0.27 |
| CCGGACGC | 0.366 |
| CCGACGGA | 0.386 |
| AGTCCAAG | -0.404 |
| CTGGTTAC | -0.205 |
| ACGCCCGT | 0.251 |
| GCCATACC | 0.0518 |
| ACGGAAAC | 0.287 |
| AATCCCAT | -0.107 |

| Sequence | PBM E-score |
| --- | --- |
| AAACCCCA | -0.134 |
| CCGATAAG | 0.431 |
| CGCCGAAC | 0.344 |
| ATCGGCCG | 0.443 |
| CTATCGCC | 0.102 |
| ATTTCCGC | 0.399 |
| CTAGATGC | -0.224 |
| AGTTCCGA | 0.395 |
| CCGTCTCC | 0.126 |
| CAACCTTC | -0.0289 |
| CGGTCAAA | 0.269 |
| CCGGACTC | 0.361 |
| ATGCCGGC | 0.287 |
| GGGTCTTA | 0.0728 |
| GACGGGGC | 0.0768 |
| CCCTCCGG | 0.331 |
| AGCGGGCG | 0.222 |
| TGGGACCA | -0.19 |
| CATCCCGA | 0.176 |
| GCTCTGTA | -0.234 |
| AACCCCGG | 0.456 |
| GGGGCTCA | -0.167 |
| CCGAGAAA | 0.4 |
| GATATATA | 0.198 |
| AGGAAAGA | -0.275 |

| Sequence | PBM E-score |
| --- | --- |
| AATTCGGA | 0.414 |
| GCCCGGAC | 0.401 |
| CTATCCGA | 0.113 |
| AAGCGGAG | -0.0297 |
| TATCAGAA | 0.0826 |
| CGGATGGA | 0.238 |
| ATCCGGCC | 0.412 |
| CCGAAACG | 0.377 |
| GACGGAGA | 0.318 |
| GGTCCCCA | 0.0281 |
| CCCGGAAC | 0.31 |
| ATTCCGCA | 0.196 |
| ACATCTCC | 0.283 |
| CCGGTATC | 0.433 |
| ACCCGGGA | 0.328 |
| TGGAATAA | -0.128 |
| GCGACCGA | 0.253 |
| CCCGGTAC | 0.296 |
| TCCGGAGA | 0.442 |
| ATTCTCCA | -0.157 |
| CGTCCGGA | 0.443 |
| CGTCGGAC | 0.338 |
